Bioassay records deposited in PubChem BioAssay by The Scripps Research Institute Molecular Screening Center.
A selection: hits, their analogues and other compounds. The true share with any hit is near 3.5%.
FBW7 activator: FBW7 E3 ligase activators, primary screen, biochemical, AlphaScreen, human; F-box/WD repeat-containing protein 7 (Homo sapiens), Q969H0; 650,000 compounds, 0.13% hits; normalized activity (activation), % at 26.1 µM; AlphaScreen FBW7–phospho-cyclin E peptide binding, activator screen; AID 1259310, 2017; in the data active = normalized activity above about 1.9%;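 also: purified mutant Fbw7 with reduced substrate affinity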
GPR151 ag: activators of human GPR151, primary screen, cell-based, PathHunter beta-arrestin, luminescence | G-protein coupled receptor 151 (Homo sapiens), Q8TDV0 | PathHunter beta-arrestin GPR151 cells | activation, % at 11.2 µM | 650,000 compounds, 1% hits; in the data active = activation above about 4.9%;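 also: 0% = median of compound wells and 100% = cells with positive control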
Target sequence (Q8TDV0 whole entry, looked up): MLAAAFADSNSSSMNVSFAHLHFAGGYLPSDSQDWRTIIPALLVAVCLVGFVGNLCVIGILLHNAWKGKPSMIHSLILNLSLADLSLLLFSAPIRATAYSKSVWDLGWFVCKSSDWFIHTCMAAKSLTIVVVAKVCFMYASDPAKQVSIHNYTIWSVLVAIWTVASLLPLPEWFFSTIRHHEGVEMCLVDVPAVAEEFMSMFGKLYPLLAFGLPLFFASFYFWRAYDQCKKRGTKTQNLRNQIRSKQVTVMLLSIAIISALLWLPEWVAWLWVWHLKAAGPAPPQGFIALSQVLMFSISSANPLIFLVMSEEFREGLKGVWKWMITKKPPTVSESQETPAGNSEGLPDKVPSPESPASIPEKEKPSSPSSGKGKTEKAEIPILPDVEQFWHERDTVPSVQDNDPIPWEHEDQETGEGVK
MITF primary: MITF inhibitors, primary screen, biochemical, AlphaScreen, human | Microphthalmia-associated transcription factor (Homo sapiens), O75030 | AlphaScreen MITF homodimerization, bead proximity signal | inhibition, % at 2.6 µM | 650,000 compounds, 0.91% hits; in the data active = inhibition above about 50%;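 also: 0% = vehicle wells with protein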
TEAD-YAP block: TEAD-YAP interaction inhibition, primary screen, TEAD-YAP interaction inhibitor project, luminescence, HEK-TIYL cells. TEAD-Gal4/YAP UAS-luciferase luminescence. 640,000 compounds, 1.4% hits. AID 1259422, 2018. inhibition, % at 9.12 µM; in the data active = inhibition above about 32%;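 also: 0% = median of test compound wells and 100% = reference inhibitor wells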
GPR151 confirm: GPR151 activators, triplicate retest, confirmation, cell-based, PathHunter beta-arrestin, luminescence; AID 1508609, 2020; 6,700 tested, under 10 active; shares compounds with GPR151 ag; activation, % at 11.2 µM; GPR151 PathHunter beta-arrestin cells, 90 min; % of EA-reagent control over plate median;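 active = mean percent activation across replicates above the confirmation screen cutoff of 4.91%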
GPR119 counter: GPR119 activators in beta-arrestin cells, counter-screen for GPR151 activator project, cell-based, PathHunter beta-arrestin, luminescence, triplicate. shares compounds with GPR151 ag. 90 min; 0 = compound-well median, 100 = enzyme-acceptor control. activation, % at 11.2 µM. 6,700 compounds, 0.3% hits. AID 1508611, 2020;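 active = mean percent activation in the counterscreen above 29.09%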;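 also: counterscreen on off-target GPR119 to flag nonselective hits from the GPR151 activator screen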
Numbers without * were called inactive.

Results for O=C(Cn1c(=O)oc2cc(S(=O)(=O)N3CCc4ccccc43)ccc21)NC1CCCC1 ?
FBW7 activator: 0; GPR151 ag: 7.5*; MITF primary: -7; TEAD-YAP block: 9; GPR151 confirm: 1; GPR119 counter: -6

How did COCCn1nnnc1C(c1cc2cccc(C)c2[nH]c1=O)N1CCCCC1 (centres undefined) do in these assays?
FBW7 activator: 0; GPR151 ag: 5.2*; MITF primary: 0; TEAD-YAP block: 5; GPR151 confirm: 0; GPR119 counter: 1

Results for COc1ccc(OCC(=O)Nc2ccccc2CO)cc1 ?
FBW7 activator: 0; GPR151 ag: 9.2*; MITF primary: 3; TEAD-YAP block: -15; GPR151 confirm: 0; GPR119 counter: -4

What do the screens show for `CCOC(=O)c1[nH]c(C)c(/C(C)=N\Nc2ccc([N+](=O)[O-])cc2[N+](=O)[O-])c1C`?
FBW7 activator: 0; GPR151 ag: 0; MITF primary: -1; TEAD-YAP block: -4

What do the screens show for `O=C1N[C@@H](Cc2ccc(Cl)cc2)C(=O)N2CCN(Cc3ccccc3)C[C@H]12`?
FBW7 activator: 0; GPR151 ag: 2; MITF primary: -1; TEAD-YAP block: 7

How did Cc1cc(C)cc(NS(=O)(=O)c2ccc3c(c2)C(C)(C)C(=O)N3C)c1 do in these assays?
FBW7 activator: 1; GPR151 ag: 0; MITF primary: 0; TEAD-YAP block: 11

What do the screens show for `O=C(Cc1cn(-c2ccc(Nc3ccccc3)nn2)c2ccccc12)NCCCN1CCCC1=O`?
FBW7 activator: 0; GPR151 ag: -1; MITF primary: 0; TEAD-YAP block: -6

Results for O=C(COc1ccc(Cl)cc1Cl)Nc1ccc2c(c1)OCCO2 ?
FBW7 activator: 0; GPR151 ag: -1; MITF primary: 19; TEAD-YAP block: -33

Results for O=C(CNS(=O)(=O)c1ccccc1)Nc1cccc(F)c1 ?
FBW7 activator: 0; GPR151 ag: 6.0*; MITF primary: 1; TEAD-YAP block: 2; GPR151 confirm: 0; GPR119 counter: -3

Results for N#Cc1cccc(S(=O)(=O)Nc2ccccc2F)c1 ?
FBW7 activator: 0; GPR151 ag: -1; MITF primary: 2; TEAD-YAP block: -1

Results for O=C(Nc1ccc(Oc2cccc(Oc3ccc(NC(=O)c4ccccc4F)cc3)c2)cc1)c1ccccc1F ?
FBW7 activator: 0; GPR151 ag: 18*; MITF primary: 12; TEAD-YAP block: -2; GPR151 confirm: -1; GPR119 counter: -10

Results for CCc1ccc(NC(=O)c2ccc(F)c(S(=O)(=O)NCc3ccc(C)cc3)c2)cc1 ?
FBW7 activator: 0; GPR151 ag: 2; MITF primary: -6; TEAD-YAP block: -4

What do the screens show for `COc1ccc(NC(=O)CNC(=O)c2cccc(C)c2)cc1`?
FBW7 activator: 0; GPR151 ag: 8.1*; MITF primary: -5; TEAD-YAP block: -8; GPR151 confirm: 1; GPR119 counter: 5

Results for Cc1ccc(CNC(=O)c2nnn(Cc3ccc(F)cc3)c2N)cc1 ?
FBW7 activator: 0; GPR151 ag: 1; MITF primary: 1; TEAD-YAP block: 15

What do the screens show for `COc1cc(/C=C2\N=C(c3ccccc3Br)OC2=O)cc(I)c1OC(C)=O`?
FBW7 activator: 0; GPR151 ag: 0; MITF primary: -8; TEAD-YAP block: -2

What do the screens show for `Cc1ccc2c(CC(=O)Nc3sc4c(c3C(N)=O)CCCC4)coc2c1`?
FBW7 activator: 0; GPR151 ag: -1; MITF primary: -8; TEAD-YAP block: -5

How did Cc1ccc2nc(/C(C#N)=C\c3ccc(N4CCOCC4)cc3)[nH]c2c1 do in these assays?
FBW7 activator: 1; GPR151 ag: 0; MITF primary: -1; TEAD-YAP block: -29

What do the screens show for `CCNc1cc(N2CCCC2)c2noc3c2c1C(=O)c1ccccc1-3`?
FBW7 activator: 0; GPR151 ag: -1; MITF primary: 8; TEAD-YAP block: 4

How did CCOc1cc(-c2nc3sc4c(c3c(=O)[nH]2)CCCC4)ccc1OCc1ccccc1F do in these assays?
FBW7 activator: 0; GPR151 ag: 5.5*; MITF primary: -1; TEAD-YAP block: -7; GPR151 confirm: 1; GPR119 counter: -8

Results for CCOC(=O)COc1ccc2ccccc2c1/C=N/n1c(C)nc2ccccc2c1=O ?
FBW7 activator: 0; GPR151 ag: 5.0*; MITF primary: 7; TEAD-YAP block: -4; GPR151 confirm: -1; GPR119 counter: -12

Results for O=C1N(Cc2ccc(F)cc2F)CCN1c1ccc2c(c1)OCO2 ?
FBW7 activator: 0; GPR151 ag: 9.8*; MITF primary: 12; TEAD-YAP block: -52; GPR151 confirm: 0; GPR119 counter: 9

How did CCCN(CCO)Cc1cccc(Br)c1 do in these assays?
FBW7 activator: 1; GPR151 ag: -2; MITF primary: 27; TEAD-YAP block: -15

What do the screens show for `O=C(Nc1ccccc1-c1nc2ccccc2[nH]1)C1COc2ccccc2O1` (centres undefined)?
FBW7 activator: 0; GPR151 ag: 0; MITF primary: -5; TEAD-YAP block: -3

Results for Cc1ccc(-c2csc(NC(=O)CSc3n[nH]c(N)n3)n2)cc1 ?
FBW7 activator: 0; GPR151 ag: 1; MITF primary: -2; TEAD-YAP block: 3

What do the screens show for `c1ccc(CNc2ccnc3c(-c4cc5ccccc5o4)cnn23)nc1`?
FBW7 activator: 0; GPR151 ag: -1; MITF primary: 12; TEAD-YAP block: -70

How did O=C(CSc1ccc(-c2ccccn2)nn1)Nc1ccc(Br)cc1 do in these assays?
FBW7 activator: 0; GPR151 ag: 1; MITF primary: 4; TEAD-YAP block: -6

What do the screens show for `CC(=O)c1c(C)[nH]c(C(=O)N2CCN(c3ccccc3F)CC2)c1C`?
FBW7 activator: 0; GPR151 ag: 0; MITF primary: 6; TEAD-YAP block: 4

Results for Oc1ccc(CCNc2nc(Nc3nccc4ccccc34)nc3c2ncn3C2CCCCC2)cc1 ?
FBW7 activator: 0; GPR151 ag: -1; MITF primary: 16; TEAD-YAP block: 22

What do the screens show for `CNC(=O)/C(=C\c1ccc([N+](=O)[O-])cc1)NC(=O)c1ccco1`?
FBW7 activator: 0; GPR151 ag: 0; MITF primary: 9; TEAD-YAP block: 3
